# Experimental data reported in PubChem BioAssay AID588342 (National Center for Advancing Translational Sciences (NCATS), 2011).
# Several values for one entry are separate records, joined by “and”; a condition that tells them apart may be missing. Identical values can stand only once. About 25,000 (6.9%) of roughly 360,000 compounds were called active. Inconclusive results (about 9%) are left out. The full list was thinned out, with actives kept by preference. Values without a mark were called inactive. The call rests on the fitted dose curve; in most records, active means well fitted inhibition curve with a large enough effect; inconclusive means small, poorly fitted or top-dose-only effect; inactive means flat fitted curve, though single readings scatter.
# Target: Luciferin 4-monooxygenase (Photinus pyralis) (UniProt P08659)
# Sequence (P08659 whole entry, looked up): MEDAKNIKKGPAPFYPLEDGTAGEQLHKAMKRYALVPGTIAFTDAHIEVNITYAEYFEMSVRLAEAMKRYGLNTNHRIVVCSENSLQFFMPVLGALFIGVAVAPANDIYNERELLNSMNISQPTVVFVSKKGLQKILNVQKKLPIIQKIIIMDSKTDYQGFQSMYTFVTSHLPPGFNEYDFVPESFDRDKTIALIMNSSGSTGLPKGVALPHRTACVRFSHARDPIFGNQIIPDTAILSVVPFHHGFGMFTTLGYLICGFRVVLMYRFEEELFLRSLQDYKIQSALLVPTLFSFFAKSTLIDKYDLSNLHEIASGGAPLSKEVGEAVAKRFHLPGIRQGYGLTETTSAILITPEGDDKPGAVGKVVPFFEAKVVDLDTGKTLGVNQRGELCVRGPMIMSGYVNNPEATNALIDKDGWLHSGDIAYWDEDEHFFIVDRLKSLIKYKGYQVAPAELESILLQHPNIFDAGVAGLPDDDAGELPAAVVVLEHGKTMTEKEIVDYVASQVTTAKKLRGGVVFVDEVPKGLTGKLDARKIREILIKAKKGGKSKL
# Test: qHTS profiling assay for firefly luciferase inhibitor/activator using purifed enzyme and Km concentrations of substrates (counterscreen for miR-21 project); further: nearly all actives have a fitted effect of over 55% in size;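 on activity change, negative = inhibition: plate controls were vehicle for no effect and reference inhibitor for full effect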
# Settings: purified FLuc, luminescence inhibition; series mostly up to 57.5 µM; activity change, negative = inhibition: at the top concentration
# In short: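 Purified P. pyralis luciferase (10nM final) with 10uM D-luciferin and 10uM ATP (Km levels) in 50mM Tris acetate pH 7.5, 10mM Mg acetate, 0.01% Tween-20, 0.05% BSA; qHTS 6-point titration, ~60 µM downward; luminescence read.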
# Potency means the concentration at half of the fitted maximal effect.
Compound,"activity change, negative = inhibition [%]",Potency
COc1ccc(-c2cc3ccc(OCc4nn[nH]n4)cc3oc2=O)cc1,,1.69 µM (active)
COc1ccc(Cl)cc1NC(=O)Cn1c(=O)c2ccccc2n2nncc12,-9.12,
CN(C)c1nc(NN)nc(Nc2ccc(F)cc2)n1,2.45,
O=C(NC1CCCCCC1)C1CCN(C(=O)c2ccc(Cl)cc2)CC1,-1.62,
COc1ccc(C(=O)Nc2cc(C)c(NC(=O)c3ccccc3OC)cn2)cc1,,2.13 µM (active)
CCc1ccc(C2CC(=O)c3c([nH]c(C(=O)OCc4ccc(C)cc4)c3C)C2)cc1 (centres undefined),0.719,
NS(=O)(=O)c1ccc(NC(=O)COc2ccc(S(=O)(=O)NC3CCCCC3)cc2)cc1,-1.09,
COc1ccccc1CNCc1ccc(C(=O)O)s1,2.57,
CCCn1c(N)c(C(=O)CSc2nnc3n2CCCCC3)c(=O)[nH]c1=O,3.94,
COc1ccc(CNC(=O)c2ccc3c(c2)nc2n3CCOC2)c(OC)c1,-9.19,
Cc1cccc(-n2ncc(C(=O)N3CCC(C)CC3)c2C2CCN(C(=O)OC(C)(C)C)CC2)c1,-2.75,
COc1cc(C(=O)NCC(c2ccc(Cl)cc2)N2CCOCC2)cc(OC)c1OC (centres undefined),1.1,
Cc1ccc(CNC(=O)CCc2c(C)nc3nc(CNC(=O)OC(C)(C)C)nn3c2C)cc1,-4.1,
CC(=O)Nc1cccc2c1[n+]([O-])c(C)c(C)[n+]2[O-],-0.147,
O=C(Nc1ccc(Br)cc1)c1ccc(Br)c(S(=O)(=O)NCc2ccccc2)c1,-6.22,
Cc1cc(C(=O)Nc2cccc(C(F)(F)F)c2)c2c(C)nn(-c3cccc(F)c3)c2n1,-8.84,
Cn1c(=O)c2c(n(Cc3ccccc3)c1=O)NC(=O)C2CC(=O)N1CCc2ccccc2C1 (centres undefined),0.136,
CCCN1CCN(CCCNC(=O)c2cnn(-c3ccc(C)cc3)c2-n2cccc2)CC1,1.38,
CC1CCCN(CC(O)COc2ccc3c(c2)OCO3)C1 (centres undefined),1.9,
O=C(CNC(=O)c1ccco1)OCC(=O)c1ccccc1,-3.69,
Cc1ccc(C(=O)Cc2nnc(C)s2)cc1,,9.53 µM (active)
Cc1c(NC(=O)c2cccnc2)c(=O)n(-c2ccccc2)n1C,0.783,
CC1CN(C(=S)Nc2ccc(Br)cc2Cl)CC(C)O1 (centres undefined),-1.05,
Cc1ccc(C(=O)Nc2c(C#N)c(C)c(C)n2Cc2ccccc2)cc1,-1.22,
COc1ccccc1OCC(=O)OCc1cc(-c2ccco2)on1,-4.02,

Compound,"activity change, negative = inhibition [%]",Potency
CCCOc1ccc(N/C=C/C(=O)C(C)(C)C)cc1,,10.7 µM (active)
CCOc1cccc(C(=O)Nc2cnn(Cc3ccccc3)c2)c1,-18.7,
Cc1ccc(S(=O)(=O)c2nc(NCCCn3ccnc3)sc2Cl)cc1,1.48,
O=c1c(Cl)c(NC2CC2)cnn1-c1ccccc1,3.08,
Cn1c(=O)c(C(=O)Nc2ncccn2)c(O)c2ccccc21,,21.3 µM (active)
CCOc1ccc(Nc2oc(/C=C/c3ccc(F)cc3)nc2C#N)cc1,-5.12,
COc1ccc(Cl)cc1NC(=O)CSc1nc2ccccc2c2nc(-c3ccccc3)nn12,-0.248,
O=C(c1ccc(Cn2cc([N+](=O)[O-])cn2)o1)N1CCCC1,14.7,
O=C(O)c1ccc(N=NN2CCOCC2)cc1,1.54,
CCC(=O)NC(=S)Nc1ccc(NC(=O)c2ccco2)c(Cl)c1,-5.91,
COc1cccc(NC(=O)Nc2nnc(N3CCCCC3C)s2)c1 (centres undefined),,13.5 µM (active)
COc1ccc(/C=C2/C(=O)N(c3ccccc3)N=C2C)c(OC)c1,,15.1 µM (active)
Cc1cc(C)c(NC(=O)c2cc3sc(Cl)cc3n2C)c(C)c1,-8.09,
COc1cc(C(=O)N2C(=O)c3cccc(N)c3C2=O)cc(OC)c1OC,2.66,
CSc1c(SCc2ccccc2)cnn(Cc2ccccc2)c1=O,-18.5,
CN1CCN(c2ccc(S(=O)(=O)Nc3ccccc3)cc2[N+](=O)[O-])CC1,-0.209,
Cc1ccccc1NC(=O)c1cc(S(=O)(=O)N2CCOCC2)cs1,-0.63,
CCc1ccc(-c2nc(SCC(=O)NC3CCCC3)n[nH]2)cc1,,19 µM (active)
O=C(Nc1cccc(Cl)c1)C1CCCN(c2cnccn2)C1 (centres undefined),1.81,
COc1ccccc1NC(=O)CSC1=Nc2ccccc2C2=NC(CC(=O)NCc3cccs3)C(=O)N12 (centres undefined),4.48,
CC(=O)c1ccc(NC(c2ccc(F)cc2)c2nnc(-c3ccccc3)o2)cc1 (centres undefined),-2.01,
COC(=O)c1sccc1NC(=O)COc1ccc(Cl)cc1,-15.4,
CCCCNC(=O)c1ccc2c(c1)NC(=O)C(C(C)C)N2 (centres undefined),-6.51,
COc1ccc(CNC(=O)CN2C(=O)NC3(CCCc4sccc43)C2=O)cc1 (centres undefined),2.42,
O=c1[nH]c2cccnc2n1-c1ccc([N+](=O)[O-])cc1,-0.226,

Compound,"activity change, negative = inhibition [%]",Potency
CC(C)COc1ccc(C(=O)OCC(=O)NCCC2=CCCCC2)cc1,4.98,
O=C(Nc1nc2ccc(F)cc2s1)c1nc(SCc2ccccc2F)ncc1Cl,0.507,
O=C(/C=C/c1cn(-c2ccccc2)nc1-c1ccc2c(c1)OCCO2)NCCCN1CCOCC1,-10.5,
COc1cccc(C(=O)c2sc3nc(-c4ccccc4)cc(C(F)(F)F)c3c2N)c1,-0.554,
CC(C)(C)C1CCc2c(sc(NC(=O)c3ccccc3F)c2C(=O)N2CCCCC2)C1 (centres undefined),-0.0444,
O=C(CSc1nc2ccccc2c(=O)n1CCCO)NC1CC1,0.433,
Cc1ccc(S(=O)(=O)N2CCc3cc(C(=O)Nc4ccc(Cl)cc4C)ccc32)cc1,-0.133,
CCOC(=O)c1ccc(-c2ccc(/C=C(\C#N)C(=O)Nc3ccc(OCC)cc3)o2)cc1,1.93,
Cc1sc(NC(=O)c2ccc3ncsc3c2)c(C(N)=O)c1C,,1.07 µM (active)
NS(=O)(=O)c1ccc(CCNC(=O)CCCCCn2c(=O)[nH]c3ccccc3c2=O)cc1,-7.29,
Cc1cccc(CSc2ccc(-c3cccs3)nn2)c1,,12 µM (active) and 8.49 µM (active)
COc1ccc(C(=O)C[n+]2ccc(N)c(C)c2C)cc1,-11.6,
O=C(CCCCCNC(=O)c1ccccc1)N/N=C/c1ccccc1,0.301,
CS(=O)(=O)Nc1cccc(C2=NN(S(=O)(=O)c3ccccc3)C(c3cccs3)C2)c1 (centres undefined),2.05,
O=C(NCc1ccc(Cl)cc1)c1ccc2c(c1)nnn2C1CCCC1,-2.28,
COc1ccc(/C=N/OCc2ccccc2C#N)c(OC)c1,,21.3 µM (active)
Cc1cc(NC(=O)COc2ccc(Cl)cc2Cl)n(CCC#N)n1,,19 µM (active)
Cc1ccc(/C=N/NC(=O)c2cc3ccccc3cc2O)o1,,9.53 µM (active)
COc1cc(OC)c(N(C)C(=O)c2cc3c(=O)oc4ccccc4c3s2)cc1Cl,-0.794,
Cc1cccc(-n2cc(CN3CCN(C(=O)c4ncn[nH]4)CC3)c(-c3cccc(F)c3)n2)c1,,13.5 µM (active)
Cc1cccc(C(=O)OCC(=O)Nc2ccc(F)cc2)c1,-4.32,
O=C(CCC1N=C2c3ccccc3N=C(SCc3ccccc3F)N2C1=O)NCCc1ccccc1 (centres undefined),-5,
COc1cc2sc(C)nc2cc1C,-2.95,
COCCNS(=O)(=O)c1cc(-c2nn3c(C)nnc3c3ccccc23)ccc1C,-2.57,
O=C(Cc1ccc(Cl)cc1)Nc1ccc2nn(-c3ccc(Cl)cc3)nc2c1,-0.963,

Compound,"activity change, negative = inhibition [%]",Potency
Cc1ccnc(-n2sc3ccccc3c2=O)n1,,9.53 µM (active)
Cc1c(Cl)cccc1NC(=O)NCCCN1CCCC1=O,-0.71,
Cc1cccc(N(C(=O)c2ccc(CN3CCOCC3)o2)C(C(=O)NC2CCCCC2)c2ccc(F)cc2)c1 (centres undefined),0.757,
Cn1c(=O)c(C(=O)O)nn(-c2ccccc2)c1=O,-0.0194,
COc1ccccc1OCCOc1ccc(/C=C2\C(=N)N3N=C(C)SC3=NC2=O)cc1,-12.2,
O=c1c(-c2ccccc2)coc2cc(O)ccc12,,15.1 µM (active)
Cc1ccccc1OCC(=O)Nc1ccc2c(c1)ncn2C,,21.3 µM (active)
COc1ccc(CCNC(=O)CCCn2c(=O)c3ccccc3n(Cc3ccc(C)cc3)c2=O)cc1OC,4.24,
Cc1ccc2c(c1)c1c(c(=O)n(-c3ccccc3)c(=O)n1CC(=O)c1ccc(Cl)cc1)n2C,-3.33,
C#CC(C)(CC)NC(=O)Cn1nnc(-c2ccc(OCc3c(F)cccc3Cl)cc2)n1 (centres undefined),-16.2,
CCOC(=O)c1c(NC(=O)c2ccc(S(=O)(=O)N(CC)CC)cc2)sc2c1CCCCC2,-3.1,
O=C1N=C(N2CCOCC2)S/C1=C\C=C/c1ccccc1,,10.7 µM (active)
COc1cc(C)ccc1OCCSc1nc2ccc(NC(=O)c3ccc(C)cc3)cc2s1,-15.1,
Cc1ccc(-c2cn(S(=O)(=O)c3cccc([N+](=O)[O-])c3)nc2N)cc1,0.0034,
Cc1cc(C(=O)N/N=C/c2ccccn2)c2ccccc2n1,-0.51,
COc1cc(Br)cc2cc(S(=O)(=O)c3ccccc3)c(=O)oc12,-12.4,
O=C(c1ccc(Cl)cc1)n1nc(-c2cccnc2)nc1NCc1ccc(F)cc1,-0.314,
CCCCc1nn2c(=O)cc(COC(=O)c3cccc(NC(=O)COc4ccccc4)c3)nc2s1,-7.88,
O=C(NCc1cccnc1)c1cn(-c2ccccc2)nc1-c1cccs1,,6.01 µM (active)
CSc1ccccc1NC(=O)c1cc(Cl)sc1Cl,-13.3,
OC(c1ccccc1)C(CN1CCOCC1)c1ccccc1 (centres undefined),-1.86,
CC(C)N1CCC(NC(=O)Nc2ccccc2)CC1,0.545,
CCOC(=O)C1=C(c2ccccc2)NC(=S)NC1c1ccc(Cl)cc1 (centres undefined),1.44,
CCOc1ccc(C(=O)Nc2cccc(-c3ccc4nncn4n3)c2)cc1,,8.49 µM (active)
